Screens as filed in PubChem.
The entries come from a sample that favours hits as a whole.
Methyltransferases: Primary Screen for Target Class Profiling of Small Molecule Inhibitors of Methyltransferases; purified enzyme, MTase-Glo SAH luminescence; active compounds read low; AID 1745853, 2022; 25,000 tested, 3.9% active; calls only at 40 µM; call rule not given here
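Each enzyme was assayed with SAM and its substrate. SAH formation detected by MTase-Glo luminescence; single-point 40 uM screen[…].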
MTase-Glo ctr: inhibits MTase-Glo coupling enzymes without methyltransferase; MTase-Glo coupled enzymes, SAH conversion luminescence, no MTase; AID 1745851; Potency, µM (doses to about 57.3 µM), without a hit: at the top dose activity change, negative = inhibition, actives largely listed as inhibitors; shares compounds with Methyltransferases; 180 tested, 6% active; active = well fitted inhibition curve with a large enough effect; also: potency is read from the fitted curve at half-maximal effect
* hit, by the source's call; i = inactive; + = active, no number; [ ] = dose if it differs, or a comment. % is scaled to controls: 0 for no effect and ±100 for the full control effect.

SMILES	Methyltransferases	others
COc1ccc(CN2CCCC(COc3ccccc3C(=O)NC3CC3)C2)c(OC)c1 (configuration not stated)	+	MTase-Glo ctr=-5%
CCCn1c(=O)c2ccccc2n2c(SCC(=O)Nc3cccc(C)c3)nnc12	i
Cc1cccc(NC(=O)N2Cc3c(sc4c3CCCC4)-n3cccc3C2c2cc(F)cc(F)c2)c1 (configuration not stated)	i
COc1cc(NC(=O)Cn2nc3n(CC(C)C)c(=O)c4ccccc4n3c2=O)cc(OC)c1	i
CCN(CC)CCCN1C(=O)c2ccc(-c3ccco3)n2CC1(C)C(=O)NC1CCCCCCC1 (configuration not stated)	i
CC1=CC(=O)CC(C)(CO)C1(O)/C=C/C(C)O[C@@H]1O[C@H](CO)[C@@H](O)[C@H](O)[C@H]1O (some centres not stated)	i
COc1ccccc1CNC(=O)C1(C)Cn2nc(-c3ccccc3)cc2C(=O)N1c1cccc(Cl)c1 (configuration not stated)	i
CC1C(OC(=O)c2ccccc2)C(O)C2C(C(=O)O)=COC(OC3OC(CO)C(O)C(O)C3O)C12 (configuration not stated)	i
COc1ccc(C(=O)NC[C@H]2Cn3ccnc3CO2)cc1	i
O=C(Cn1ccc2cc(S(=O)(=O)N3CCCCC3)ccc21)NC1CCCCC1	i
CN1C(=O)c2cc(C(=O)NCc3ccc(Cl)cc3)nn2CC1(C)C(=O)NCc1ccccc1 (configuration not stated)	i
O=C1c2cc3occc3n2CC(C(=O)NC2CCCCCCC2)(c2ccccc2)N1Cc1ccc(Cl)cc1 (configuration not stated)	i
CCc1cc2c(cc3n2CC(C)(C(=O)NC2CCC(C)CC2)N(Cc2ccc(C)cc2)C3=O)s1 (configuration not stated)	i
O=C(Cn1nc2n(Cc3ccccc3)c(=O)c3ccccc3n2c1=O)Nc1cc(F)ccc1F	i
CCOc1ccc(C(=O)Cn2nc3n(CC(C)C)c(=O)c4ccc(C(=O)NC(C)C)cc4n3c2=O)cc1	i
Cn1c(=O)c2ccc(C(=O)NC3CCCCC3)cc2n2c(SCC(=O)c3ccc(F)cc3)nnc12	i
CCc1cccc(N2C(=O)CSc3c(c4ccccc4n3C)C2C(=O)NCc2ccc(F)cc2)c1 (configuration not stated)	i
CC1(C(=O)NCc2ccccc2)Cn2cnc(C(=O)NCc3ccccc3F)c2C(=O)N1C1CC1 (configuration not stated)	i
O=C(OC[C@H]1O[C@H](O[C@]2(CO)O[C@H](CO)[C@@H](O)[C@@H]2O)[C@H](O)[C@@H](O)[C@@H]1O)c1ccc(O)cc1	i
COc1ccccc1CN1C(=O)c2cc3oc(C)cc3n2CC1(C)C(=O)NC1CCCCC1 (configuration not stated)	i
Cc1cc2c(cc3n2CC(C)(C(=O)NC2CCCCCC2)N(Cc2ccc4c(c2)OCO4)C3=O)o1 (configuration not stated)	i
Cc1ccc(C(=O)Cn2nc3n(CCC(C)C)c(=O)c4ccccc4n3c2=O)c(C)c1	i
CC1CCCCC1NC(=O)C1(C)Cn2c(cc3sccc32)C(=O)N1Cc1ccccc1Cl (configuration not stated)	i
OC[C@H]1O[C@@H](OC(CCCCc2ccc(O)cc2)CCc2ccc(O)cc2)[C@H](O[C@@H]2OC[C@](O)(CO)[C@H]2O)[C@@H](O)[C@@H]1O (some centres not stated)	i
CN(Cc1ccccc1)C(=O)c1ncn2c1C(=O)N(C1CC1)C(C)(C(=O)NCc1ccccc1Cl)C2 (configuration not stated)	i
SMILES	Methyltransferases	others
CC1=CC(=O)[C@H]2C(C)(C)CCC[C@]2(C)[C@@]1(O)CO	i
CC(C)CNC(=O)c1ccc2c(=O)n(CC(C)C)c3nn(Cc4ccc(Cl)cc4)c(=O)n3c2c1	i
CCC(C)NC(=O)c1ccc2c(=O)n(Cc3ccccc3)c3nn(Cc4cccc(OC)c4)c(=O)n3c2c1 (configuration not stated)	i
CC1(C)CC[C@]2(C(=O)OC3OC(CO)C(O)C(O)C3O)CC[C@]3(C)C(=CCC4[C@@]5(C)C[C@@H](O)[C@H](OC6OC(C(=O)O)C(O)C(O)C6O)C(C)(C)C5CC[C@]43C)[C@@H]2C1 (some centres not stated)	i
Cc1ccc(N2C(=O)c3cc4ccccc4n3CC2(C)C(=O)NCCC(C)C)c(C)c1 (configuration not stated)	i
CSc1ccc(CCN2C(=O)c3ccc(-c4ccccc4)n3CC2(C)C(=O)NC2CCCC2)cc1 (configuration not stated)	i
Oc1ccc(NCCN2CCCC2)cc1	+	MTase-Glo ctr=-6%[114 µM]
COc1ccc(-c2[nH]ncc2CN2CC[C@H]3CC[C@@H](C2)N3)cc1	+	MTase-Glo ctr=-2%
COc1cccc(CNC(=O)C(C)n2ccc3cc(S(=O)(=O)N4CCCCC4)ccc32)c1 (configuration not stated)	i
COc1ccccc1CNC(=O)C1(C)Cn2nc(-c3ccccc3)cc2C(=O)N1c1ccc(F)cc1C (configuration not stated)	i
CC1(C(=O)NC2CCCC2)Cn2c(ccc2-c2ccccc2)C(=O)N1CCCc1ccccc1 (configuration not stated)	i
CCC(C)NC(=O)c1ccc2c(=O)n(C)c3nn(Cc4c(F)cccc4Cl)c(=O)n3c2c1 (configuration not stated)	i
COc1cccc(-c2ccccc2NC(=O)C2CCN(CC=C(C)C)CC2)c1	+	MTase-Glo ctr=-4%
Cc1ccc(CNC(=O)c2ccc3c(=O)[nH]c4c(C(=O)NC(C)C)sc(=S)n4c3c2)cc1	+
c1ccc(CO[C@H]2COCCN(c3nc4ccccc4o3)C2)cc1	+	MTase-Glo ctr=-4%[85.7 µM]
N#Cc1ccccc1-c1cc2c(ccn2Cc2ccncc2)c(N2CCOCC2)n1	+	MTase-Glo ctr=4%[85.7 µM]
CC(C)n1nc(OC(C)(C)C(=O)Nc2ccccn2)c2cc(CN3CCOCC3)ccc21	i
COc1ccc(CN2C(=O)c3ccc(-c4ccco4)n3CC2(C)C(=O)NC2CCCCC2)cc1 (configuration not stated)	i
Cc1ccc(S(=O)(=O)NCCn2c(C(F)(F)F)nc3ccccc32)cc1	i
COc1ccc(N2CCN(C(=O)c3cc(NC(C)=O)cc4nc(C)ccc34)CC2)cc1	+	MTase-Glo ctr=1%
CCCN1C(=O)c2c(C(=O)NCc3ccc(OC)cc3)ncn2CC1(C)C(=O)NC1CCCC1 (configuration not stated)	i
CC(C)CCNC(=O)C1(C)Cn2c(cc3ccccc32)C(=O)N1Cc1cccs1 (configuration not stated)	i
O=C(NCc1cccc(Cl)c1)c1sc(=S)n2c1[nH]c(=O)c1cc3c(cc12)OCO3	+
Cc1ccccc1CSc1nnc2n(CC(C)C)c(=O)c3ccccc3n12	i
Cn1c(=O)c2ccc(C(=O)NC3CCCC3)cc2n2c(=O)n(Cc3cccc(F)c3)nc12	i
SMILES	Methyltransferases	others
CCCC1c2ccc(C)n2CCN1C(=O)NCC1CCC(C(=O)OCC)CC1 (configuration not stated)	i
CC(C)Cn1c(=O)c2ccccc2n2c(=O)n(CC(=O)NCc3ccccc3Cl)nc12	i
CC1=CCC2C(C)(C)CCCC2(C)C1CC12OC1C(O)C(CO)=CC2O (configuration not stated)	i
Cc1ccc(Cn2nc3n(Cc4ccccc4)c(=O)c4ccc(C(=O)NC(C)C)cc4n3c2=O)cc1	i
CC(C)n1c(=O)c2ccc(C(=O)NC3CCCC3)cc2n2c(=O)n(Cc3cccc(F)c3)nc12	i
COc1cccc(CN2C(=O)c3cc(-c4cccs4)nn3CC2(C)C(=O)NC2CCCCCC2)c1 (configuration not stated)	i
COc1cccc(CN2CCCC3(CCN(c4cc(C)nc(N)n4)C3)C2)c1OC (configuration not stated)	+	MTase-Glo ctr=-1%
